# Laboratory results as given in the supplement of paper PMC8728848.
# Shown is part of a subset that was picked to be rich in the strongest signals.
# B1: Epa1-NP-mutant-E227G (Candida glabrata), Q6VBJ0 (protein)
# chain: MILNPALFLNKCVCIYTTLILLLLTNGGYATSSNDISLASKDPTTFPLGCSPDITTPKKGLSMELYSYDFRKKGSYPCWDAAYLDPNYPRTGYKSHRLLAKVDGVTGNINFYYHATKGCTPQLGHLPASYNYPKPLTMTNFTMLLYGYFRPKVTGFHTFTISADDLLFVNFGAGNAFDCCRRDSSADHFGNYQAYAIWGSKTAKDELTVHLDAGVYYPIRLFYNNRGYDGALSFTFKTESNENTVSDFSEYFFSLDDTEEGCPGLISYDSSCASVKTSKIIGIDYHTETPNENLVPITKTIYHLGIPCTGTTTTPLCGSGFYDPLANKCVTINTSSTSSVTKTTSHTTSKEVSFHSSISSQKTLIPKSIPSPYGPIKSQSIPTEMETSSEISSSEYAFSDVISTPSHSPYTKKHSSLNSSSYTSTVIHSLTSYSISQGIFSTSLSEQNITSKSSTDKFSTATSMSNNITQSSIIISQFSTNNENYTTTSMHTSSDKISTETLNNSISTTTSILFSNSSTILKNNTTIISSDKDTHYHPVNPTIVCSTNKTEIICASITQPSISNSNNHWSSSVLKFNSTTVRSTLPSSAGSNETSINVPFSSSTESNTSTSSTSTSNSKMVRSTLPSSAGSNETSISVPFSSSTESNTSTSSTSTSNSKMVRSTLPSSAGSNETSINVPFSSSTESNTSTSSTSTSNSKTVRSTPFSSAGIIMTSLSQRNNKSASSYASSNSKCYNTADSCRKVHSTPSYLLTSSYTSEGVDYDCSLVSTKLKINDTNCVNNKHTTKSCLKTSVTTTIPTLEIKTARKSSSNTIGLHSYPTSSPNKSISSAPIIGYISSFKTIKTASPSYQTSDLTTITTITSLNNPGSTAVENTHESNDKSRKTSSNDISSKHSVIKETKDAVESSNKSHQTNTLKCSSIIIASSSHNSYESLGGTTLTLTLSKVYSPQNNDTLPFLEISEVNPSRTVLPESSKMMQYLTSTEERNKTARNTIATNIVSISTFHFEGEGNAIRMGYTQLLLMLIGIIVMNIGT
# Key:
# Experiment in all cases: glycan array binding signal (z-score within array); higher = stronger binding
# Conditions in all cases: glycan notation: IUPAC condensed, linker removed; mutation: E227G
# [1] = biological target: GalNAc3S(b1-4)[Fuc(a1-3)]GlcNAc
# How it was run: (§1)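 Glycan array data were curated from 3228 arrays in the Consortium for Functional Glycomics database and kept only where the protein sequence was available. Glycan names were converted to IUPAC-condensed notation, and columns mapping to the same glycan were averaged. The binding signal is a within-array Z-score, averaged across arrays of the same protein sequence at different concentrations or buffers and across linkers. Negative Z-scores can be read as non-binding.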
# [2] = biological target: Glc(a1-4)Glc
# How it was run: as §1
# [3] = biological target: GlcA(b1-3)Gal
# How it was run: as §1
# [4] = biological target: GlcNAc(b1-2)Man(a1-3)[GlcNAc(b1-4)][GlcNAc(b1-2)Man(a1-6)]Man(b1-4)GlcNAc(b1-4)[Fuc(a1-6)]GlcNAc
# How it was run: as §1
# [5] = biological target: GlcNAc(b1-3)Gal(b1-4)Glc
# How it was run: as §1
# [6] = biological target: GlcNAc(b1-3)Gal(b1-4)GlcNAc(b1-3)Gal(b1-4)GlcNAc(b1-2)Man(a1-3)[GlcNAc(b1-3)Gal(b1-4)GlcNAc(b1-3)Gal(b1-4)GlcNAc(b1-2)Man(a1-6)]Man(b1-4)GlcNAc(b1-4)[Fuc(a1-6)]GlcNAc
# How it was run: as §1
# [7] = biological target: GlcNAc(b1-3)Gal(b1-4)GlcNAc(b1-3)GalNAc
# How it was run: as §1
# [8] = biological target: GlcNAc(b1-3)Gal(b1-4)GlcNAc(b1-6)[GlcNAc(b1-3)]Gal(b1-4)GlcNAc
# How it was run: as §1
# [9] = biological target: GlcNAc(b1-4)Gal(b1-4)GlcNAc
# How it was run: as §1
# [10] = biological target: GlcNAc(b1-4)GlcNAc(b1-4)GlcNAc
# How it was run: as §1
# [11] = biological target: GlcNAc(b1-4)GlcNAc(b1-4)GlcNAc(b1-4)GlcNAc(b1-4)GlcNAc
# How it was run: as §1
# [12] = biological target: GlcNAc(b1-6)GalNAc
# How it was run: as §1
# [13] = biological target: Kdn(a2-3)Gal(b1-4)[Fuc(a1-3)]GlcNAc
# How it was run: as §1
# [14] = biological target: Man(a1-2)Man(a1-3)[Man(a1-2)Man(a1-6)]Man
# How it was run: as §1
# [15] = biological target: Man(a1-2)Man(a1-3)[Man(a1-6)]Man(a1-6)[Man(a1-2)Man(a1-3)]Man(b1-4)GlcNAc(b1-4)GlcNAc
# How it was run: as §1
# [16] = biological target: Man(a1-3)[Man(a1-6)]Man
# How it was run: as §1
# [17] = biological target: Man(a1-3)[Man(a1-6)]Man(a1-6)[Man(a1-3)]Man
# How it was run: as §1
# [18] = biological target: Neu5Ac(a2-3)Gal
# How it was run: as §1
# [19] = biological target: Neu5Ac(a2-3)Gal(b1-3)GlcNAc(b1-2)Man(a1-3)[Neu5Ac(a2-3)Gal(b1-3)GlcNAc(b1-2)Man(a1-6)]Man(b1-4)GlcNAc(b1-4)GlcNAc
# How it was run: as §1
# [20] = biological target: Neu5Ac(a2-3)Gal(b1-3)GlcNAc(b1-3)Gal(b1-4)GlcNAc
# How it was run: as §1
# [21] = biological target: Neu5Ac(a2-3)Gal(b1-4)GlcNAc
# How it was run: as §1
# [22] = biological target: Neu5Ac(a2-3)Gal(b1-4)GlcNAc(b1-2)Man(a1-3)[Neu5Ac(a2-3)Gal(b1-4)GlcNAc(b1-2)Man(a1-6)]Man(b1-4)GlcNAc(b1-4)GlcNAc
# How it was run: as §1
# [23] = biological target: Neu5Ac(a2-3)Gal(b1-4)GlcNAc(b1-3)Gal(b1-4)GlcNAc(b1-2)Man(a1-3)[Neu5Ac(a2-3)Gal(b1-4)GlcNAc(b1-3)Gal(b1-4)GlcNAc(b1-2)Man(a1-6)]Man(b1-4)GlcNAc(b1-4)GlcNAc
# How it was run: as §1
# [24] = biological target: Neu5Ac(a2-3)Gal(b1-4)[Fuc(a1-3)]GlcNAc(b1-3)Gal(b1-4)GlcNAc
# How it was run: as §1
# [25] = biological target: Neu5Ac(a2-3)Gal(b1-4)[Fuc(a1-3)]GlcNAc(b1-6)[Gal(b1-3)]GalNAc
# How it was run: as §1
# [26] = biological target: Neu5Ac(a2-3)[GalNAc(b1-4)]Gal(b1-4)GlcNAc
# How it was run: as §1
# [27] = biological target: Neu5Ac(a2-6)Gal(b1-4)GlcNAc(b1-2)Man(a1-3)[Gal(b1-4)GlcNAc(b1-2)Man(a1-6)]Man(b1-4)GlcNAc(b1-4)GlcNAc
# How it was run: as §1
# [28] = biological target: Neu5Ac(a2-6)Gal(b1-4)GlcNAc(b1-2)[Neu5Ac(a2-6)Gal(b1-4)GlcNAc(b1-4)]Man(a1-3)[GlcNAc(b1-4)][Neu5Ac(a2-6)Gal(b1-4)GlcNAc(b1-4)Man(a1-6)]Man(b1-4)GlcNAc(b1-4)GlcNAc
# How it was run: as §1
# [29] = biological target: Neu5Ac(a2-8)Neu5Ac
# How it was run: as §1
# [30] = biological target: Neu5Ac(a2-8)Neu5Ac(a2-3)[Gal(b1-3)GalNAc(b1-4)]Gal(b1-4)Glc
# How it was run: as §1
# [31] = biological target: Neu5Ac(a2-8)Neu5Ac(a2-8)Neu5Ac
# How it was run: as §1
# [32] = biological target: Neu5Ac9Ac(a2-3)Gal(b1-3)GlcNAc
# How it was run: as §1
# [33] = biological target: Neu5Gc(a2-6)Gal(b1-4)GlcNAc
# How it was run: as §1
# [34] = biological target: Neu5Gc(a2-8)Neu5Ac(a2-3)Gal(b1-4)GlcNAc
# How it was run: as §1
binder,measurement,setting,value
B1,glycan array binding signal (z-score),[1],-0.117
same,glycan array binding signal (z-score),[2],-0.175
same,glycan array binding signal (z-score),[3],-0.114
same,glycan array binding signal (z-score),[4],-0.217
same,glycan array binding signal (z-score),[5],-0.256
same,glycan array binding signal (z-score),[6],0.132
same,glycan array binding signal (z-score),[7],-0.16
same,glycan array binding signal (z-score),[8],-0.203
same,glycan array binding signal (z-score),[9],-0.157
same,glycan array binding signal (z-score),[10],-0.161
same,glycan array binding signal (z-score),[11],-0.177
same,glycan array binding signal (z-score),[12],-0.071
same,glycan array binding signal (z-score),[13],-0.097
same,glycan array binding signal (z-score),[14],-0.26
same,glycan array binding signal (z-score),[15],-0.291
same,glycan array binding signal (z-score),[16],-0.126
same,glycan array binding signal (z-score),[17],-0.162
same,glycan array binding signal (z-score),[18],-0.003
same,glycan array binding signal (z-score),[19],0.018
same,glycan array binding signal (z-score),[20],-0.256
same,glycan array binding signal (z-score),[21],-0.195
same,glycan array binding signal (z-score),[22],-0.236
same,glycan array binding signal (z-score),[23],-0.191
same,glycan array binding signal (z-score),[24],-0.14
same,glycan array binding signal (z-score),[25],-0.043
same,glycan array binding signal (z-score),[26],-0.209
same,glycan array binding signal (z-score),[27],-0.187
same,glycan array binding signal (z-score),[28],-0.059
same,glycan array binding signal (z-score),[29],-0.302
same,glycan array binding signal (z-score),[30],0.176
same,glycan array binding signal (z-score),[31],-0.128
same,glycan array binding signal (z-score),[32],-0.253
same,glycan array binding signal (z-score),[33],-0.199
same,glycan array binding signal (z-score),[34],-0.226
